# Bioassay records deposited in PubChem BioAssay by several laboratories.
# Sampled rows, rich in hits. Any-hit rate of the full collection: about 3.6%.
# BoNT-A LC inh2 = BoNT/A light chain protease inhibitors, primary screen, biochemical, flow cytometry, MLPCN library. inhibition, % at 10 µM. Botulinum neurotoxin type A light chain protease (Clostridium botulinum A str. ATCC 3502). AID 588499, 2011. multiplex microsphere protease substrate cleavage. 360,000 tested, 0.17% active; also: plate controls were buffer without enzyme for full effect and enzyme alone for no effect
# BoNT F protease = BoNT/F light chain protease inhibitors, primary screen, biochemical, flow cytometry, MLPCN library | 360,000 tested, 0.22% active | Multiplex microsphere protease cleavage assay | inhibition, % at 10 µM | Botulinum neurotoxin type F light chain protease (Clostridium botulinum); in the data active = inhibition above about 35%, passing the limit was not always enough; inconclusive = no clear call, values can overlap the other calls; also: plate controls were buffer without enzyme for full effect and enzyme alone for no effect
# MazF activator = activators of E. coli MazEF toxin-antitoxin RNase, primary screen, biochemical, fluorescence, uHTS; 350,000 tested, 0.32% active; FAM/BHQ RNA-DNA oligo cleavage fluorescence, 5 h; activation, % at 20 µM; in the data active = activation above about 50%
# Bead autofluor = compound fluorescence in toxin protease inhibitor counterscreen; AID 624483; fluorescence intensity (test concentration not listed); compound autofluorescence counterscreen, microsphere flow cytometry; hits give high values; 360,000 tested, 3.1% active; in the data active = fluorescence intensity above about 16000; inconclusive = no clear call, values can overlap the other calls
# Anthrax LF inh2 = Bacillus anthracis LF protease inhibitors, primary screen, biochemical, multiplex microsphere, MLPCN library; 360,000 tested, 0.12% active; multiplex microsphere protease cleavage assay; AID 588501, 2011; inhibition, % at 10 µM; also: plate controls were buffer without enzyme for full effect and enzyme alone for no effect
# Target sequence (P15917 whole entry, looked up): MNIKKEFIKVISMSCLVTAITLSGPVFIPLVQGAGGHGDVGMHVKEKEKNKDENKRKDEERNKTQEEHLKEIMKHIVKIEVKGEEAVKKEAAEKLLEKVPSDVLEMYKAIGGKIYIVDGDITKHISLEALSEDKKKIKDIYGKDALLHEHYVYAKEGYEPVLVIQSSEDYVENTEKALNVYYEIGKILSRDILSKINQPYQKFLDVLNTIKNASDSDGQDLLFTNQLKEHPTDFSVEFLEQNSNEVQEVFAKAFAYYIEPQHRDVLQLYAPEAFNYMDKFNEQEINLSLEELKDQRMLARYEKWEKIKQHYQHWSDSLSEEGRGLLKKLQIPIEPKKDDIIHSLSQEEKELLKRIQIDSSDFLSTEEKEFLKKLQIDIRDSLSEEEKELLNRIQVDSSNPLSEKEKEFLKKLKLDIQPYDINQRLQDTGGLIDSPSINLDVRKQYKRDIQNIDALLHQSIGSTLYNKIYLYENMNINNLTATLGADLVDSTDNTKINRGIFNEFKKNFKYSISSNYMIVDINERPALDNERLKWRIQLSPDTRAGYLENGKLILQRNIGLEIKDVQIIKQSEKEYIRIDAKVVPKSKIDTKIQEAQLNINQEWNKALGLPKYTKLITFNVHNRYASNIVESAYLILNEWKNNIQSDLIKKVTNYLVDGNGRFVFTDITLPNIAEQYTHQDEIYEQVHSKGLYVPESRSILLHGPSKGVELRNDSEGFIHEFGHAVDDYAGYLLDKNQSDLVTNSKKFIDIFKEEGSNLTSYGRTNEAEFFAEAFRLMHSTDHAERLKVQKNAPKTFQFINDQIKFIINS
# An asterisk follows results filed as active; u = inconclusive; x = not tested or not shown; ! = a repeat was not active. Rule as the data show it, unless noted: active = inhibition above about 30%; inconclusive = no clear call, values can overlap the other calls; inactive = below that.
SMILES,BoNT-A LC inh2,BoNT F protease,MazF activator,Bead autofluor,Anthrax LF inh2
COc1ccccc1NC(=O)N1CCN(c2ccnc3cc(Cl)ccc23)CC1,-0.1,-4.2,2.3,4787,-6.7
CN1CCN(c2ccc(CNC(=O)C3(C)Cc4c(-c5ccc6c(c5)OCO6)ccnc4O3)cc2)CC1 (stereo not given),-0.2,2.8,x,3889,0.5
COc1cc(NC(=S)N2CCN(C/C=C/c3ccccc3)CC2)cc(OC)c1,-0.2,-1.4,-10.3,1912,-0.8
O=C(O)CSCCn1cccn1,-1.4,-2.7,6.3,9386,-1.9
COc1ccc(NC(=O)c2oc3ccccc3c2NC(=O)c2ccco2)cc1,-5.2,-8.5,6.3,21689*,-0.5
COc1c(F)c(F)c(C(=O)Nc2ccc(N3CCN(C(C)=O)CC3)c(Cl)c2)c(F)c1F,u,-7.4,1.4,17323*,-4.9
O=C(NNC(=O)c1ccncc1)NC1CCCCC1,0.1,-3.5,6.4,3290,-4.6
Cc1cccc(-n2nc3c(c2NC(=O)c2ccc(S(=O)(=O)N4CCOCC4)cc2)CSC3)c1C,u,-0.5,-2.8,23238*,0.7
O=c1oc2ccccc2cc1-c1csc(Cc2nc(-c3ccc(Br)cc3)cs2)n1,u,-0.5,-11.5,16508*,0.9
Cc1ccc(C(=O)N2CCN(c3ccccc3O)CC2)cc1S(=O)(=O)N1CCCCC1,-7.8,-8.3,1.8,8021,-2.4
COCCn1c(COc2ccccc2)nnc1SCC(N)=O,u,-2.9,0.0,21005*,-5.2
COc1ccc(NC(=O)c2cccnc2N2CCCCC2)cc1,0.4,1.5,-4.7,2444,-1.8
Cc1ccccc1-c1nc(CS(=O)CC(=O)NCCN2CCN(Cc3ccccc3)CC2)c(C)o1 (stereo not given),u,0.3,2.4,21943*,-4.5
Cc1nn(-c2ccccc2)c2c1C(c1ccc([N+](=O)[O-])cc1)C(C#N)=C(N)O2 (stereo not given),-1.8,1.2,11.1,3652,2.6
CCOc1ccc(/C=C/[N+](=O)[O-])c2ccccc12,47.0*,16.1,-29.3,6477,28.5
Cc1cccc(NC(=O)CSc2nnc(-c3ccccc3C)o2)c1,2.2,1.3,18.5,18972*,-4.4
CC(/C=N/NC(=O)Cc1cccs1)=C\c1ccco1,u,0.7,-1.7,21994*,0.5
CCN(CC)c1ccc(NC(=O)c2ccco2)cc1,u,0.1,-1.8,20274*,-0.7
COc1ccc(Cc2c(-c3cccc(Br)c3)nc3ccc(Cl)cn23)c(C)c1,7.9,-10.1,x,7038,18.5
CCN(CC)CCNc1c(C)cc(CO)c(Cl)c1C,0.4,3.3,-14.4,2959,-4.0
COC(=O)CSc1nnc2n1C(C)(C)Cc1ccccc1-2,-1.1,2.7,9.1,16446*,-0.5
Cc1cc(=O)[nH]c(SCCOc2ccc3c(c2)CCC3)n1,0.2,4.8,-0.8,9691,-0.2
CCOC(=O)C1C(=O)NC(N2CCN(c3ccccc3)CC2)=NC1c1ccccc1 (stereo not given),-2.3,-2.2,0.0,23474*,1.4
O=C(Nc1ccc(OCc2ccccc2)cc1)c1cccs1,1.5,u,-0.7,2901,3.6
COc1ccc(C(=O)NCCCN2CCCC2=O)cc1S(=O)(=O)N1CCOCC1,-0.2,-0.9,4.5,4246,0.1
SMILES,BoNT-A LC inh2,BoNT F protease,MazF activator,Bead autofluor,Anthrax LF inh2
COc1ccc2c(c1)[nH]c1c(=O)n(CC3CCCO3)cnc12 (stereo not given),-1.9,-2.5,-5.2,17272*,-2.4
CCOC(=O)[C@]12CCC=C1N(CCC1=CCCCC1)C(=O)[C@H](CC(=O)N1CCCCC1)C2,0.1,0.7,x,6248,3.9
Cc1ccc(NC(=O)c2sccc2SCc2cccc(C(F)(F)F)c2)cc1,-6.7,-12.5,-7.4,22569*,-4.7
C/C(=N/NC(=O)CNc1ccc(C)cc1)c1ccc(Br)s1,-0.5,-3.0,-4.0,19958*,1.4
Cn1c(=O)[nH]c2cc3ccccc3cc21,u,3.1,-2.6,19393*,0.3
Cc1ccc(NC(=S)NNC(=O)c2c(Cl)c(C)nn2C)cc1,-1.7,-5.3,-2.8,9508,-9.2
CSc1nc(N(C)CCO)c2sc3nc(-c4ccco4)c4c(c3c2n1)CCC4,u,-0.8,-0.8,22092*,-1.8
Nc1c(C(=O)O)nnn1Cc1ccccc1,1.4,1.6,0.5,9524,0.1
CCOC(=O)C1CCCN(CCCc2ccccc2)C1 (stereo not given),0.4,3.5,1.9,23848*!,2.9
COc1ccc(OCCOC(=O)C(C)NS(=O)(=O)c2ccc(NC(C)=O)cc2)cc1 (stereo not given),0.7,-0.8,0.0,2919,-7.8
CCC(=O)Nn1c(C2CCC2)nc2ccccc2c1=O,-1.1,-13.5,8.0,4074,10.6
O=C(CSc1nccc(=O)[nH]1)c1c[nH]c2ccccc12,-0.9,-8.2,3.9,5190,-2.8
COc1cc2cc(/C=C/C(=O)c3ccco3)c(Cl)nc2cc1OC,7.4,8.7,267.4*,4079,3.7
Cc1noc(C)c1-c1ccc(C(=O)NCc2cccnc2)c2occc12,0.0,6.0,x,3798,7.0
CCO/C(C)=N/Oc1cncnc1,-0.5,2.2,x,6195,-5.5
CC(C)(C)NC(=O)C1Cc2ccccc2CN1C(=O)Nc1cccc(Cl)c1 (stereo not given),0.2,-7.2,113.5*,2516,-5.6
Cc1nn(-c2ccccc2)c2c1C(c1ccco1)C(C#N)=C(N)O2 (stereo not given),u,-0.9,2.3,23537*,-7.2
O=C(NCC12CC3CC(CC(C3)C1)C2)c1nc2ncccn2n1,1.7,-0.2,95.6*,19103*,-7.9
Cc1ccccc1C(=O)NCCNc1ccc([N+](=O)[O-])cc1,0.0,-3.3,6.2,4236,-6.5
O=C(COc1ccccc1Br)NCc1ccccn1,0.5,1.0,3.6,22895*,-0.7
c1nc(NC2CCCCCC2)c2[nH]cnc2n1,-1.9,-4.8,2.3,6928,-7.9
C/C=C/c1ccc(OCCSc2nc(C)cc(=O)[nH]2)c(OC)c1,-5.8,-9.0,-7.5,17582*,-1.2
COCC(=O)Nc1ccc(S(=O)(=O)Nc2onc(C)c2C)cc1,-0.5,-4.8,8.5,3538,-0.2
COCC1CCN(Cc2c(C(=O)N3CCOCC3)nc3c(C)cccn23)C1 (stereo not given),-0.3,-6.0,8.3,3912,-5.9
CC(OC1=CC(=O)CCC1)C(=O)c1ccccc1 (stereo not given),2.4,2.7,0.0,20377*,-0.5
